Source: PubChem BioAssay (several laboratories)
An excerpt weighted towards active compounds, which were near 2.2% of everything screened.
KLF5 inhibitor: suppresses KLF5 promoter-driven expression; DLD-1 KLF5 promoter-luciferase reporter, luminescence; inhibition, % at 5 µM; actives 0.23% (n = 290,000); AID 1700;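 active = inhibition above a per-plate limit of that plate's mean compound inhibition plus 3 SD, cut at about 60% in these data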;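 note: higher means less KLF5 promoter-driven luciferase light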
Ba/F3 V617F tox: lowers viability of Ba/F3 cells expressing EpoR and JAK2V617F; ATP luminescence; inhibition, % at 5.6 µM; actives 1.1% (n = 220,000); AID 1446;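 active = inhibition above the campaign mean plus 3 SD over all tested compounds, cut at about 24% in these data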;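 note: cytokine-independent growth of Ba/F3 cells driven by EpoR plus mutant JAK2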
APP transl inh: APP translation inhibition; AID 1285; inhibition, % at 2 µM; SH-SY5Y APP 5'UTR-luciferase reporter, luminescence; actives 0.82% (n = 190,000);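 active = inhibition above a set limit, derived from the sample mean plus 3 SD, cut at about 45% in these data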
IEC-6 tox-1: kills IEC-6 intestinal cells in KLF5 counter-screen; inhibition, % at 5 µM; actives 0.78% (n = 290,000); IEC-6 cytotoxicity, luminescence viability; AID 1825
BaF3 parental: parental Ba/F3 viability inhibition as JAK2V617F counter-screen. actives 1.1% (n = 220,000). CellTiter-Glo ATP luminescence. AID 1486. inhibition, % at 5.6 µM;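 active = inhibition above a per-campaign cutoff, the mean inhibition of all tested compounds plus 3 SD, cut at about 27% in these data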
aSyn 5UTR inh: 5' untranslated region of α-synuclein, MLPCN primary screen. actives 0.82% (n = 300,000). inhibition, % (tested at 7.5 µM). alpha-synuclein 5'UTR reporter, inhibitor activity; in the data active = inhibition above about 60%;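 note: H4 neuroglioblastoma cells stably carrying SNCA 5'UTR luciferase fusion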
BaF3 parental 2: reduces parental Ba/F3 viability, JAK2V617F counter-screen; shares compounds with Ba/F3 V617F tox; CellTiter-Glo luminescence; cells kept alive by added IL-3; inhibition, % at 5.6 µM; actives 31% (n = 580); AID 1520;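 active = cell growth inhibition above the hit limit set in the earlier mutant JAK2 cell screen, cut at about 27% in these data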
JAK2V617F confrm: Ba/F3 EpoR-JAK2V617F viability loss, confirmation. shares compounds with Ba/F3 V617F tox. CellTiter-Glo luminescence. inhibition, % at 5.6 µM. actives 66% (n = 580). AID 1521;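 active = mean inhibition above the hit cutoff derived in the earlier primary screen, cut at about 25% in these data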;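 note: higher means lower luminescence from reduced cell ATP and viability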
KLF5 confirm: KLF5 inhibition, confirmation assay | shares compounds with KLF5 inhibitor | DLD-1 KLF5 promoter firefly luciferase reporter, luminescence | inhibition, % at 4 µM | actives 79% (n = 610) | AID 1834;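 active = inhibition above a set limit taken from the earlier primary screen, cut at about 63% in these data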
IEC-6 tox-2: rat IEC-6 cytotoxicity, KLF5 inhibitor counter-screen. shares compounds with KLF5 inhibitor. IEC-6 rat intestinal cells, viability luminescence. inhibition, % at 4 µM. actives 56% (n = 610). AID 1905; in the data active = inhibition above about 23%;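 note: cells exposed to compounds for 48 hours before viability read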
IEC-6 cytotox cf: IEC-6 cytotoxicity, confirmation assay; shares compounds with IEC-6 tox-1; IEC-6 rat intestinal epithelial viability, luminescence; inhibition, % at 5 µM; actives 63% (n = 1,900); AID 1907
Hits are given with their value; - = inactive; . = no result shown. Cut-off read from the data, not from the text of the source, unless noted: active = inhibition above about 22%; inactive = the rest.

SMILES | KLF5 inhibitor | Ba/F3 V617F tox | APP transl inh | IEC-6 tox-1 | BaF3 parental | aSyn 5UTR inh | others
Cc1nc2c(-c3ccccc3)c(C)nn2c(C)c1CCC(=O)N1CCC2(CC1)OCCO2 | - | - | - | - | - | -
O=C(Cc1ccccc1)N1CCN(Cc2ccc(F)cc2)CC1 | - | . | . | - | . | -
COc1ccc(C(=O)N/N=C/C23CC[C@@H](O)CC2(O)CC[C@@H]2[C@@H]3CCC3(C)C(C4=CC(=O)OC4)CCC23O)cc1 (stereo partly drawn) | - | - | . | - | - | 88.5
COc1ccc(SCC2CN(C)CCC2c2ccc(F)cc2)cc1 (stereo not drawn) | . | . | . | . | . | -
O=C(c1ccccc1F)c1cn(CC(=O)N2CCCCC2)c2ccccc12 | - | 49.5 | - | - | - | - | BaF3 parental 2=-;JAK2V617F confrm=-
COC12C(COC(N)=O)C3=C(C(=O)C(C)=C(N)C3=O)N1CC1C2N1C (stereo not drawn) | - | 29.4 | . | - | - | - | BaF3 parental 2=50.3;JAK2V617F confrm=96.1
CN(C)c1ccc(C(=O)N/N=C/C23CC[C@@H](O)CC2(O)CC[C@@H]2[C@@H]3CCC3(C)C(C4=CC(=O)OC4)CCC23O)cc1 (stereo partly drawn) | - | - | . | - | - | 94.9
CCN(C(C)=O)c1cccc(-c2ccnc3c(C#N)cnn23)c1 | - | - | . | - | - | .
COc1ccccc1N(CC(=O)NC1CCCC1)C(=O)c1cnn(C(C)C)c1 | - | - | - | - | - | -
CCn1nc(/C=C/c2ccccc2)nc2c(=O)n(C)c(=O)nc1-2 | - | 44.0 | - | 102.0 | - | - | BaF3 parental 2=103.1;JAK2V617F confrm=98.8;IEC-6 cytotox cf=104.2
COc1cc(C(=O)N/N=C/C23CC[C@@H](O)CC2(O)CC[C@@H]2[C@@H]3CCC3(C)C(C4=CC(=O)OC4)CCC23O)ccc1O (stereo partly drawn) | - | - | . | - | - | -
O=Cc1cn(Cc2cccc([N+](=O)[O-])c2)c2ccccc12 | - | - | - | - | - | 94.2
CC[C@@]1(O)C(=O)OCc2c1cc1n(c2=O)Cc2cc3ccccc3nc2-1 | 62.4 | 97.7 | . | 97.3 | 93.1 | 116.0 | KLF5 confirm=94.0;IEC-6 tox-2=75.3;IEC-6 cytotox cf=72.4
N#Cc1ccc(Cn2cc(C=O)c3ccccc32)cc1 | - | . | . | - | . | -
Cc1nc2cc(-c3cccc(F)c3)nn2c(C)c1CCC(=O)N1CCC2(CC1)OCCO2 | - | - | - | - | - | 77.4
CN1CCN(c2cn[nH]c(=O)c2Cl)CC1 | - | - | - | - | - | -
CCC(C)C(NC(=O)CCCNC(=O)CCC(=O)OC1O[C@H]2OC3(C)CC[C@H]4[C@H](C)CCC(C1C)C24OO3)C(=O)O (stereo partly drawn) | 83.2 | . | . | 34.4 | . | - | KLF5 confirm=84.2;IEC-6 tox-2=41.4;IEC-6 cytotox cf=26.4
Cc1nn(Cc2ccccc2Cl)c(C)c1C(=O)OCC(=O)NC1CCS(=O)(=O)C1 (stereo not drawn) | - | - | - | - | - | -
C[C@@H]1CC[C@H]2[C@@H](C)C(=O)O[C@@H]3O[C@@]4(C)CC[C@@H]1[C@]32OO4 | - | . | . | - | . | -
Cc1nn(Cc2ccccc2Cl)c(C)c1C(=O)OCC(=O)NC1CCCC(C)C1C (stereo not drawn) | - | 76.0 | - | - | - | - | BaF3 parental 2=-;JAK2V617F confrm=-
CC(=O)c1cn(CC(=O)NCCc2c[nH]c3ccccc23)c2ccccc12 | - | . | . | - | . | -
CCCCCCC[n+]1ccc(-c2cc[n+](CCCCCCC)cc2)cc1 | 76.9 | 94.5 | - | - | 92.6 | 91.5 | KLF5 confirm=62.8;IEC-6 tox-2=-
C[C@H](NC(=O)CCC(=O)N1C[C@H]2C[C@H](C1)c1cccc(=O)n1C2)c1ccccc1 | - | . | . | - | . | -
CC(=O)O[C@@]12CO[C@@H]1C[C@H](O)[C@@]1(C)C(=O)[C@H](O)C3=C(C)[C@@H](O)C[C@@](O)([C@@H](OC(=O)c4ccccc4)C12)C3(C)C (stereo partly drawn) | - | . | . | - | . | -
CC(C)[C@H]1C(=O)O[C@H](C(C)C)C(=O)N(C)[C@@H](C(C)C)C(=O)O[C@H](C(C)C)C(=O)N(C)[C@@H](C(C)C)C(=O)O[C@H](C(C)C)C(=O)N1C | 69.9 | 98.5 | - | 89.2 | 76.8 | 85.7 | KLF5 confirm=-;IEC-6 tox-2=-;IEC-6 cytotox cf=54.0
SMILES | KLF5 inhibitor | Ba/F3 V617F tox | APP transl inh | IEC-6 tox-1 | BaF3 parental | aSyn 5UTR inh | others
COc1cc2c(cc1OC)C(C(=O)NC(C)C)C1CCCCN1C2=O (stereo not drawn) | - | - | . | - | - | -
CCOC(=O)c1c(NC(=O)C(c2ccccc2)c2ccccc2)sc2c1C1CCN2CC1 | - | - | - | - | - | -
CC(C(=O)c1c[nH]c2ccccc12)N1CCc2ccccc2C1 (stereo not drawn) | - | 25.8 | - | - | 42.7 | -
COc1ccc(OCC#CCN2CCNCC2)cc1 | - | . | . | - | . | -
C[C@@H]1O[C@@H](O[C@H]2C[C@@H](O)[C@]3(CO)[C@H]4[C@H](O)C[C@]5(C)[C@@H](C6COC(=O)C6)CC[C@]5(O)[C@@H]4CC[C@]3(O)C2)[C@H](O)[C@H](O)[C@H]1O (stereo partly drawn) | 63.9 | - | 92.7 | - | - | 114.9 | KLF5 confirm=70.7;IEC-6 tox-2=-
C=C1C(=O)O[C@@H]2C[C@@H](C)[C@@H]3C=CC(=O)[C@@]3(C)[C@@H](O)[C@H]12 | . | . | . | . | . | 119.0
Cc1cccc(Cn2cc(C=O)c3ccccc32)c1 | - | . | . | - | . | 67.6
Cc1cc(C)[n+](C2C3CC4CC(C3)CC2C4)o1 (stereo not drawn) | - | 67.7 | - | - | 65.8 | -
CC/C(=N\NC(=O)Nc1ccccc1)c1c(O)n(Cc2ccccc2)c(=O)[nH]c1=O | - | - | . | - | - | -
CC12CC[C@H]3[C@@H](CCC4(O)C[C@H](O)CCC34/C=N/NC(=O)c3ccc(O)cc3)C1(O)CCC2C1=CC(=O)OC1 (stereo partly drawn) | - | - | . | - | - | -
Cc1cccc(CCNCc2cc3ccc(C)cc3[nH]c2=O)c1 | - | . | . | - | . | -
O=C(Cc1ccc([N+](=O)[O-])cc1)N1CCN(Cc2ccc3c(c2)OCO3)CC1 | - | - | . | - | - | -
CCCC[N+]12CCC(CC1)C(=C(c1ccccc1)c1ccccc1)C2 | - | - | - | - | - | -
O=Cc1cn(Cc2ccccc2F)c2ccccc12 | - | - | - | - | - | -
